Assay outcomes: PubChem BioAssay, National Center for Advancing Translational Sciences (NCATS)
Only some compounds are listed: those with a hit (about 4.6% of all), similar ones and a draw of the others.
D1 antag: human D1 dopamine receptor antagonism; P21728; HEK293 TREx D1 cells, calcium flux, dopamine EC80; hits give low values; activity change, negative = inhibition, % at 10 µM; hit rate 3.2% among 360,000; AID 504652; in the data active = activity change below about -30%; also: % is scaled to controls: 0 for no effect and ±100 for the full control effect
Target sequence (P21728 whole entry, looked up): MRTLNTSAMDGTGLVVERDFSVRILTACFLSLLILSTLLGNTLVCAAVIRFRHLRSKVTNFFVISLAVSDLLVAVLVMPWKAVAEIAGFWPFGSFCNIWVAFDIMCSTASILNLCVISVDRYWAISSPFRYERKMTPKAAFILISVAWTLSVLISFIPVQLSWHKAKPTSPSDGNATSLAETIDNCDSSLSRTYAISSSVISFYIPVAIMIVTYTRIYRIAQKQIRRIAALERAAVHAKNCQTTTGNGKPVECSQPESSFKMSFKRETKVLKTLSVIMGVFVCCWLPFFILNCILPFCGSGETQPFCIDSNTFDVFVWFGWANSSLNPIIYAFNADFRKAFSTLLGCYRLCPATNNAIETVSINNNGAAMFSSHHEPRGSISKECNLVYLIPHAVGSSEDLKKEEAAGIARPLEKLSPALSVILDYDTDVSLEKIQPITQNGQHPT
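Calcium flux readout: force-coupled, inducible Hek293 Trex D1 line, cells induced overnight at 30 C with tetracycline, dye-loaded 30–90 min at RT. Antagonism scored against EC80 dopamine challenge given 180 s after compound.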
TRHR agonist: TRH receptor (human) agonism. P34981. TRHR cells, calcium flux fluo-8, FDSS agonist mode. activation, % at 2 µM. hit rate 0.18% among 360,000. AID 493084; also: 0% is about no effect
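Fluo-8-loaded TRHR cells; 10 s baseline, compound added, kinetic Ca2+ fluorescence read 1/s, agonist mode.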
D1 agonist: agonists of human D1 dopamine receptor; P21728; HEK293 T-REx D1 cells, calcium flux, agonist mode; activation, % at 2 µM; hit rate 1% among 360,000; AID 504660; also: 0% is about no effect
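Agonism was scored from calcium flux recorded over 180 s (1 read/s) after pintool compound addition, following a 10-cycle baseline. Cells were inducible force-coupled HEK293 TREx D1, plated overnight at 30 C and loaded with no-wash calcium dye.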
TRHR enhancer: TRH receptor (human) allosteric enhancement; P34981; hit rate 0.66% among 360,000; enhancement, % at 2 µM; TRHR cells, fluo-8 calcium fluorescence, EC20 TRH enhancement; in the data active = enhancement above about 30%; also: 0% is about no effect
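TRHR-expressing cells loaded with fluo-8 calcium dye were read kinetically (ex 480/em 530) during compound addition, then stimulated with an EC20 of TRH (10 nM final). Enhancement of the Gq-mediated intracellular calcium response was scored.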
D1 potentiator: potentiators of human D1 dopamine receptor; P21728; HEK293 TREx D1 cells, calcium flux, dopamine EC20 potentiation; potentiation, % at 10 µM; hit rate 0.036% among 360,000; in the data active = potentiation above about 30%; also: 0% is about no effect
The depositor's hits bear a star; ! = not active in a repeat. Rule as the data show it, unless noted: active = activation above about 30%; inactive = the rest.

How did Cc1ccc([N+](=O)[O-])cc1NC(=S)NCCc1ccccc1 do in these assays?
D1 antag: -36*; TRHR agonist: 0; D1 agonist: 23; TRHR enhancer: -5; D1 potentiator: -4

How did Cn1c(=O)oc2cc(S(=O)(=O)Nc3ccccc3O)ccc21 do in these assays?
D1 antag: -40*!; TRHR agonist: 1; D1 agonist: 7; TRHR enhancer: -5; D1 potentiator: -6

How did Cn1c(=O)n(C)c2cc(N3CCOCC3)c(NS(=O)(=O)c3ccc(F)cc3)cc21 do in these assays?
D1 antag: 5; TRHR agonist: -1; D1 agonist: -1; TRHR enhancer: 12; D1 potentiator: -4

Results for O=C(Nc1ccc(N2CCCC2)c(Cl)c1)c1cccs1 ?
D1 antag: -32*; TRHR agonist: 0; D1 agonist: 4; TRHR enhancer: 0; D1 potentiator: -6

Results for COc1cccc(NC(=O)CCNS(=O)(=O)c2ccc(Br)s2)c1 ?
D1 antag: -37*!; TRHR agonist: -1; D1 agonist: 3; TRHR enhancer: 7; D1 potentiator: 6

What do the screens show for `Cc1ccc(-n2nnnc2CNC(=O)c2ccccc2S(C)(=O)=O)cc1C`?
D1 antag: 0; TRHR agonist: 0; D1 agonist: 0; TRHR enhancer: -2; D1 potentiator: 0

Results for CC1=NN(c2ccccc2)C(=O)C1 ?
D1 antag: 3; TRHR agonist: 0; D1 agonist: 4; TRHR enhancer: 6; D1 potentiator: 2

What do the screens show for `CCOc1ccc(NC(=O)CSc2nc3ccccc3nc2N2CCOCC2)cc1`?
D1 antag: 10; TRHR agonist: 0; D1 agonist: 3; TRHR enhancer: 34*!; D1 potentiator: 3

What do the screens show for `Cc1cc(C)nc(NC(=O)/C=C/c2cccs2)c1`?
D1 antag: -12; TRHR agonist: -1; D1 agonist: 0; TRHR enhancer: 0; D1 potentiator: 4

Results for Cc1ccc(-n2ccnc(NCc3ccccc3)c2=O)cc1C ?
D1 antag: -35*; TRHR agonist: 0; D1 agonist: 1; TRHR enhancer: 9; D1 potentiator: -2

What do the screens show for `Cc1ccc(NC(=O)CSc2nccn2Cc2ccco2)cc1`?
D1 antag: 2; TRHR agonist: 3; D1 agonist: 7; TRHR enhancer: -2; D1 potentiator: 5

What do the screens show for `Cc1cc2c(c(=O)n1Cc1ccc3c(c1)OCO3)C(c1cccnc1)C(C#N)=C(N)O2` (configuration not stated)?
D1 antag: -90*; TRHR agonist: 0; D1 agonist: 2; TRHR enhancer: 0; D1 potentiator: -6

What do the screens show for `COc1ccccc1CNC(=O)CN(C)S(=O)(=O)c1ccc2c(c1)c(=O)n(C)c(=O)n2C`?
D1 antag: -37*; TRHR agonist: 0; D1 agonist: 0; TRHR enhancer: 2; D1 potentiator: -1

What do the screens show for `CCCn1c(-c2cccc(Br)c2)nc2ccccc21`?
D1 antag: -35*; TRHR agonist: -3; D1 agonist: 1; TRHR enhancer: 3; D1 potentiator: -3

How did Cc1nnc(SCc2cc(=O)[nH]c(/N=C(\N)Nc3ccccc3Sc3ccccc3)n2)s1 do in these assays?
D1 antag: -11; TRHR agonist: 7; D1 agonist: 2; TRHR enhancer: -11; D1 potentiator: -1

What do the screens show for `Cc1ccc(S(=O)(=O)N2CCCCC2)cc1NC(=O)CSc1nnnn1C`?
D1 antag: -3; TRHR agonist: 0; D1 agonist: 2; TRHR enhancer: 4; D1 potentiator: 0

Results for CCOc1ccc(OCC(=O)N(CCC2=CCCCC2)c2c(N)n(Cc3ccccc3)c(=O)[nH]c2=O)cc1 ?
D1 antag: 9; TRHR agonist: 1; D1 agonist: 3; TRHR enhancer: 0; D1 potentiator: -5

What do the screens show for `COc1ccc(NC(=O)C2CCCN(S(=O)(=O)c3ccc(Br)s3)C2)cc1` (configuration not stated)?
D1 antag: -26; TRHR agonist: 0; D1 agonist: 0; TRHR enhancer: -7; D1 potentiator: -5

Results for C/C(=N\OC(=O)c1ccc(Cl)cc1)c1nccs1 ?
D1 antag: -32*; TRHR agonist: 0; D1 agonist: 1; TRHR enhancer: 4; D1 potentiator: -13
